In PubChem BioAssay:
The source made the active and inactive calls.

Tests used:
[1] = E. coli DRC41 culture turbidity changes, primary screen, E. coli filamentation inducer project, strain DRC41, OD650, 48 h (AID 1152);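 note: E. coli MC1000 strain DRC41 lacking acrAB efflux pump and sulA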; details: E. coli DRC41 (acrAB sulA), higher = more signal, called active from +8 up or from −8 down
[2] = small-molecule binders of probe aLefty1, primary screen, biochemical, small-molecule microarray, 635/667 nm fluorescence (AID 1153); details: higher = more signal;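 note: score merges spot fluorescence with signal-to-noise ratio from the scanned slide images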
[3] = PSAC antagonists in infected red cells, primary screen, cell-based, P. falciparum Indochina, OD700, 1 h (AID 1154); details: P. falciparum Indochina infected RBC osmotic lysis, higher = more signal, called active from +8 up or from −8 down
[4] = PSAC antagonists in infected red cells, primary screen, cell-based, P. falciparum Indochina, OD700, 2 h (AID 1155);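 note: lysis reports solute entry through the parasite surface anion channel PSAC; channel blockers reduce lysis of infected cells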; details: P. falciparum Indochina infected erythrocytes, osmotic lysis OD700; higher = more signal, called active from +8 up or from −8 down
[5] = osmotic lysis modulators in infected erythrocytes, primary screen, PSAC antagonist project, cell-based, P. falciparum Indochina, OD700, 3 h (AID 1156); details: higher = more signal, called active from +8 up or from −8 down
[6] = PSAC antagonists in infected red cells, primary screen, cell-based, P. falciparum Indochina, OD700, 18 h (AID 1157); details: P. falciparum Indochina infected erythrocytes, osmotic lysis OD700, 18 h; higher = more signal, called active from +8 up or from −8 down
[7] = modulators of S6 phosphorylation in cells, primary screen, cell-based, A549, cytoblot, luminescence, serum-stimulated (AID 1158); details: A549 phospho-S6 cytoblot, 5 h, higher = more signal;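 note: serum-stimulated A549 lung adenocarcinoma cells; signal is phosphorylated S6 detected by cytoblot immunostaining with HRP secondary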
[8] = biological target: NADPH oxidase 2 (Homo sapiens) (UniProt P04839); test: NOX2-dependent H2O2 signal modulators, primary screen, NOX inhibitor project, cell-based, HEK293-NOX2, PMA-stimulated, Amplex Red fluorescence (AID 1159); details: 45 min, higher = more signal, called active from +8 up or from −8 down; note: test concentration not given here
[9] = biological target: NADPH oxidase 4 (Homo sapiens) (UniProt Q9NPH5); test: NOX4-dependent H2O2 signal modulators, primary screen, NOX inhibitor project, cell-based, HEK293-NOX4, tetracycline-induced, Amplex Red fluorescence (AID 1160); details: 45 min, higher = more signal, called active from +8 up or from −8 down
[10] = biological target: NADPH oxidase 5 (Homo sapiens) (UniProt Q96PH1); test: NOX5-dependent H2O2 signal modulators, primary screen, NOX inhibitor project, cell-based, HEK293-NOX5, Amplex Red fluorescence (AID 1161); details: HEK293-NOX5, ionomycin, 45 min, higher = more signal
[11] = A549 cell viability effects, profiling panel, calcein-AM fluorescence, 48 h, basal (AID 1162); details: higher = more signal; note: test concentration not given here
[12] = adipocyte viability effects, profiling panel, cell-based, 3T3-L1 adipocytes, calcein-AM fluorescence, 48 h, basal (AID 1163); details: 3T3-L1 adipocytes viability, higher = more signal; note: test concentration not given here
[13] = HepG2 cell viability effects, profiling panel, calcein-AM fluorescence, 48 h, basal (AID 1164); details: higher = more signal; note: test concentration not given here
[14] = MM1S cell viability effects, profiling panel, calcein-AM fluorescence, 48 h, basal (AID 1165); details: higher = more signal;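 note: viability of MM1S multiple myeloma cells under basal unstimulated conditions; test concentration not given here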
[15] = basal RPMI8226 viability, no added stimulus, profiling panel, cell-based, calcein-AM fluorescence, 48 h, PK04 Diversity Set (AID 1166); details: RPMI8226 myeloma viability, higher = more signal;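 note: cells grown under basal conditions without added stimulus; test concentration not given here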
[16] = basal HepG2 mitochondrial membrane potential changes, profiling panel, cell-based, JC-1 fluorescence, 24 h, 100 nL compound (AID 1167); details: higher = more signal; note: test concentration not given here
[17] = basal 3T3-L1 adipocyte mitochondrial potential changes, profiling panel, cell-based, JC-1 fluorescence, 3T3-L1 adipocytes, 24 h, 100 nL compound (AID 1168); details: JC-1 mitochondrial fluorescence, higher = more signal, called active from +8 up or from −8 down; note: test concentration not given here
[18] = basal RPMI8226 mitochondrial membrane potential changes, profiling panel, cell-based, JC-1 fluorescence, 24 h, 100 nL compound (AID 1169); details: RPMI8226 myeloma, JC-1 mitochondrial potential fluorescence, higher = more signal; note: test concentration not given here
[19] = basal MM1S mitochondrial membrane potential changes, profiling panel, cell-based, JC-1 fluorescence, 24 h, 100 nL compound (AID 1170); details: higher = more signal; note: test concentration not given here
[20] = A549 lung cancer cell viability effects, profiling panel, resazurin fluorescence, 24 h, PK04 Diversity Set (AID 1171); details: higher = more signal, called active from +8 up or from −8 down; note: test concentration not given here

Chain of NADPH oxidase 5 (Homo sapiens) (Q96PH1 whole entry, looked up): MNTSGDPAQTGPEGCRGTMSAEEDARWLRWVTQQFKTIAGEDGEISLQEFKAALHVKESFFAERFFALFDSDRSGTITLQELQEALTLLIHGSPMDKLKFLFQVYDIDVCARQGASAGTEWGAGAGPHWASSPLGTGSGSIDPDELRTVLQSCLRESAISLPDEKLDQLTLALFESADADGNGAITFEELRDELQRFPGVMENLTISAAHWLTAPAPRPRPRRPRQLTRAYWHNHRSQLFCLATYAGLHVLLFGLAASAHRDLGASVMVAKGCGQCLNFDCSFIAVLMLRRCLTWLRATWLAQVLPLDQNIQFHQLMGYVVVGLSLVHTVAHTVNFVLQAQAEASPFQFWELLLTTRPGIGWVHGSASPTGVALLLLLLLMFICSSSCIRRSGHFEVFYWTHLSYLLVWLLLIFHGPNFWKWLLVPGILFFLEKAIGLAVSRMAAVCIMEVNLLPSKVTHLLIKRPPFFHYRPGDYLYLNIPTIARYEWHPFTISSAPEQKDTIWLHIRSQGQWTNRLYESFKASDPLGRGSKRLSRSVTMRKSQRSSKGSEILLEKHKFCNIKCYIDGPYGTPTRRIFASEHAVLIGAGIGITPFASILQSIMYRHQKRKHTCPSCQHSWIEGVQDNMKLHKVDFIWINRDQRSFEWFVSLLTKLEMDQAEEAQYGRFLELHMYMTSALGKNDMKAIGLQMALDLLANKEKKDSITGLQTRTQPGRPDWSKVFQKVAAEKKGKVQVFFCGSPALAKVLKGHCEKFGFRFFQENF
Chain of NADPH oxidase 4 (Homo sapiens) (Q9NPH5 whole entry, looked up): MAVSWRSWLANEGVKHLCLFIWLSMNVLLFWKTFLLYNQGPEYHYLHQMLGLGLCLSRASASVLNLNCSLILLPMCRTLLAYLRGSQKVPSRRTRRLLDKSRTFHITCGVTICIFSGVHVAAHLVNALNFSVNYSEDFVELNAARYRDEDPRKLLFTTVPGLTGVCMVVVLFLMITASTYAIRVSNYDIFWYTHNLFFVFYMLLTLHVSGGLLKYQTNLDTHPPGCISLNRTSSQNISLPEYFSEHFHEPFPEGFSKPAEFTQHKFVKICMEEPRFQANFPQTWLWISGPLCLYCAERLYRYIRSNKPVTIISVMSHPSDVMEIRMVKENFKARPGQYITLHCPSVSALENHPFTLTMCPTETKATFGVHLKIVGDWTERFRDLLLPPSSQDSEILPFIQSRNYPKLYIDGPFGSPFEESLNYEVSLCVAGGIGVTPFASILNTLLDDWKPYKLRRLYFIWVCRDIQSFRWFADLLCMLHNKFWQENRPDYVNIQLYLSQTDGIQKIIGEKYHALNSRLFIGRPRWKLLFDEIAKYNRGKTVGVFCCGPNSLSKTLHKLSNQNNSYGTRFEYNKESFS
Chain of NADPH oxidase 2 (Homo sapiens) (P04839 whole entry, looked up): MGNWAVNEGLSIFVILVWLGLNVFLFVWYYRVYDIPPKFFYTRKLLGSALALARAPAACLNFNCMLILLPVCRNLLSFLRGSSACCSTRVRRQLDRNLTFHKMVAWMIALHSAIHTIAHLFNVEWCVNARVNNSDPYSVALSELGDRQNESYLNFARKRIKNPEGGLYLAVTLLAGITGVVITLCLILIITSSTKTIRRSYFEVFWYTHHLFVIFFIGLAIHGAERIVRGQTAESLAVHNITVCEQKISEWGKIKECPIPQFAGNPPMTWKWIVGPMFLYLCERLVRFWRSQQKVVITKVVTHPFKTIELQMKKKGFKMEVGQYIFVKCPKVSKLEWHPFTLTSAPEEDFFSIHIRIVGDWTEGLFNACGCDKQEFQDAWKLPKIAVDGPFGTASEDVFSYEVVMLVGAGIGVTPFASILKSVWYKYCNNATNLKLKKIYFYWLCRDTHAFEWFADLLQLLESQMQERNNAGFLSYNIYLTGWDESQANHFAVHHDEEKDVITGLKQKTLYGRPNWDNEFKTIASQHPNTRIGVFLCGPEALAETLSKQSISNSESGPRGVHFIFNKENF

SMILES	z-score [1]	composite z-score [2]	z-score [3]	z-score [4]	z-score [5]	z-score [6]	z-score [7]	z-score [8]	z-score [9]	z-score [10]	z-score [11]	z-score [12]	z-score [13]	z-score [14]	z-score [15]	z-score [16]	z-score [17]	z-score [18]	z-score [19]	z-score [20]
CCC[C@@H]1C=C(C(=O)O)[C@H](c2ccc(C)cc2)N1S(=O)(=O)c1ccc(C)cc1	-0.75 (inactive)	0.114	0.0822 (inactive)	0.932 (inactive)	-0.246 (inactive)	1.03 (inactive)	-0.476	0.769 (inactive)	-0.741 (inactive)	0.101	-0.85	0.216	-0.522	-0.0213	0.101	-0.584	-0.119 (inactive)	-0.131	-0.166	-0.112 (inactive)
O=C/C=C/c1ccc2c(c1)OCO2	0.586 (inactive)	-0.205	-0.448 (inactive)	-1.11 (inactive)	0.321 (inactive)	-2.47 (inactive)	1.25	-0.41 (inactive)	-0.502 (inactive)	0.961	0.115	0.327	0.782	-0.251	0.658	1.4	-0.0743 (inactive)	0.365	0.386	-0.362 (inactive)
COCCOC(=O)N1C(=O)[C@@]2(c3cc(C#CCNC(N)=O)ccc31)[C@H](C(=O)N1CCc3cc(OC)c(OC)cc3C1)[C@H]1C(=O)O[C@H](c3ccccc3)[C@H](c3ccccc3)N1[C@@H]2c1ccc(OCCO)cc1	1.3 (inactive)	-0.361	3.93 (inactive)	1.37 (inactive)	0.695 (inactive)	0.778 (inactive)	0.412	0.825 (inactive)	0.869 (inactive)	-0.0832	-0.21	0.743	-0.0192	0.128	0.115	-0.691	1.66 (inactive)	-0.468	-0.864	0.0245 (inactive)
COCCOC(=O)N1C(=O)[C@@]2(c3cc(C#CCNC(N)=O)ccc31)[C@H](c1ccc(O)cc1)N1[C@H](c3ccccc3)[C@H](c3ccccc3)OC(=O)[C@H]1[C@@H]2C(=O)NC[C@H](O)c1ccccc1	-0.388 (inactive)	0.101	1.3 (inactive)	1.1 (inactive)	0.205 (inactive)	0.559 (inactive)	0.155	1.01 (inactive)	0.326 (inactive)	0.253	-0.276	-0.202	0.108	0.208	-0.197	-1.48	-0.563 (inactive)	0.326	-0.0292	-0.803 (inactive)
CCOC(=O)C[C@H]1[C@H](OC(=O)c2ccc(-c3ccccc3)cc2)[C@@H](NC(=O)Cc2ccc(OC)cc2)c2cc(OCCCO)ccc2N1C(=O)c1ccc2ccccc2n1	-0.667 (inactive)	-0.231	2.63 (inactive)	0.393 (inactive)	-0.619 (inactive)	0.653 (inactive)	1.3	0.377 (inactive)	1.29 (inactive)	1.73	-0.315	-0.357	0.143	-0.514	-0.129	0.176	0.824 (inactive)	0.0708	-0.625	0.596 (inactive)
Cc1ccc([C@H]2C(C(=O)O)=C[C@@H](C)N2S(=O)(=O)c2ccc(C)cc2)cc1	-0.832 (inactive)	-0.149	1 (inactive)	0.587 (inactive)	0.018 (inactive)	0.39 (inactive)	-0.848	0.534 (inactive)	0.259 (inactive)	0.101	-0.464	0.644	-0.173	-1.35	-0.808	-1.15	-0.642 (inactive)	-0.187	0.249	-0.16 (inactive)
COc1ccc([Si](C)(C)[C@@H]2[C@@H](CCn3cc([C@H](O)c4ccccc4)nn3)O[C@]3(C(=O)N(Cc4ccc(N5C(=O)c6cccc7cccc5c67)cc4)c4ccccc43)[C@H]2C)cc1	0.74 (inactive)	-0.14	1.23 (inactive)	-0.611 (inactive)	0.957 (inactive)	-0.68 (inactive)	1.11	0.584 (inactive)	1.01 (inactive)	-0.539	-0.725	1.91	-0.394	-0.709	-1.77	2.05	0.43 (inactive)	-0.964	0.209	-1.92 (inactive)
COc1ccc(C(=O)Nc2cccc(CN3C(=O)[C@@]4(O[C@@H](CCn5cc(CCO)nn5)[C@H]([Si](C)(C)c5ccc(OC)cc5)[C@H]4C)c4ccccc43)c2)cc1	-2.23 (inactive)	0.223	13.4 (active)	2.74 (inactive)	0.318 (inactive)	1.26 (inactive)	-0.782	-3.75 (inactive)	-0.389 (inactive)	2.37	-1.31	-0.599	-4.58	-2.88	-4.33	0.254	0.285 (inactive)	-0.136	-2.3	-4.55 (inactive)
CCCCCCc1nc(CCCc2cc3c(c(CCCCCC)n2)[Si](C(C)C)(C(C)C)OC3)cc2c1[Si](C(C)C)(C(C)C)OC2	-0.613 (inactive)	0.13	0.611 (inactive)	-1.07 (inactive)	0.695 (inactive)	-1.72 (inactive)	0.62	-3.69 (inactive)	-1.13 (inactive)	-3.41	-2.42	1.78	-1.47	-3.28	-4.35	0.535	0.705 (inactive)	-1.1	-0.553	1.75 (inactive)
